Tested on: Vero E6 infected with SARS-CoV-2
Assay: inhibition of SARS-CoV-2 cytopathic effect; higher = more antiviral protection, active = above 15
Settings: 48 h

Measured: inhibition of SARS-CoV-2 cytopathic effect

COc1cc2c(cc1OC)CN(CCc1ccc(NC(=O)c3cc(OC)c(OC)cc3NC(=O)c3cnc4ccccc4c3)cc1)CC2 [tariquidar]
inactive: 1 nM 1.54% | 8.33 nM -1.28% | 100 nM 2.75% | 833.33 nM 1.99% | 10000 nM -0.52%

O=c1[nH]c(=O)n([C@H]2C[C@H](O)[C@@H](CO)O2)cc1F [floxuridine]
inactive: 1 nM 1.42% | 8.33 nM 1.34% | 100 nM -1.95% | 833.33 nM -2.04% | 10000 nM -4.05%

C[C@@H]1O[C@@H](OC[C@H]2O[C@@H](Oc3c(-c4ccc(O)c(O)c4)oc4cc(O)cc(O)c4c3=O)[C@H](O)[C@@H](O)[C@@H]2O)[C@H](O)[C@H](O)[C@H]1O [rutin]
inactive: 1 nM 1.54% | 8.33 nM 1.59% | 100 nM 5.75% | 833.33 nM 0.96% | 10000 nM -5.92%

O=C(O)CSc1nnc(Br)n1-c1ccc(C2CC2)c2ccccc12 [lesinurad]
inactive: 1 nM -0.42% | 8.33 nM -0.65% | 100 nM 2.45% | 833.33 nM 0.63% | 10000 nM -2.06%

Cc1ccccc1C(=O)c1ccc(Nc2ccc(Br)cc2N)cc1Cl
inactive: 1 nM 1.98% | 8.33 nM 1.13% | 100 nM -4.39% | 833.33 nM -0.22% | 10000 nM 3.01%

COC(=O)[C@H](CC(C)C)NC(=O)c1ccc(NC[C@@H](N)CS)cc1-c1cccc2ccccc12
inactive: 1 nM -1.19% | 8.33 nM 4.63% | 100 nM -0.9% | 833.33 nM -1.25% | 10000 nM -4.69%

C[C@@H](O[C@H]1OCCN(Cc2nn[nH]c2CN(C)C)[C@H]1c1ccc(F)cc1)c1cc(C(F)(F)F)cc(C(F)(F)F)c1
inactive: 1 nM -0.75% | 8.33 nM -1.76% | 100 nM -0.97% | 833.33 nM -4.49% | 10000 nM 7.29%

Cc1ccc(C(=O)N(CCCN)[C@@H](c2nc3cc(Cl)ccc3c(=O)n2Cc2ccccc2)C(C)C)cc1 [ispinesib]
inactive: 1 nM 0.51% | 8.33 nM -1.24% | 100 nM -2% | 833.33 nM -2.99% | 10000 nM -4.72%

CN(C)[C@@H](CCOc1cccc2ccccc12)c1ccccc1 [dapoxetine]
inactive: 1 nM 1.42% | 8.33 nM 3.51% | 100 nM 1.54% | 833.33 nM 0.31% | 10000 nM 1.17%

CC/C=C\C/C=C\C/C=C\C/C=C\C/C=C\C/C=C\CCC(=O)OCC [doconexent-ethyl-ester]
inactive: 1 nM -1.67% | 8.33 nM 0.01% | 100 nM 0.45% | 833.33 nM 0.72% | 10000 nM 0.36%

Cn1ncc(Cl)c1-c1cc(C(=O)N[C@H](CN)Cc2ccc(F)c(F)c2)oc1Cl [uprosertib]
inactive: 1 nM -2.98% | 8.33 nM -0.16% | 100 nM -1.46% | 833.33 nM 0.21% | 10000 nM -3.53%

CCNC(C)CN1CCc2c(c(=O)oc3ccccc23)C1 (stereo not given)
inactive: 1 nM -2.32% | 8.33 nM 0.86% | 100 nM -0.83% | 833.33 nM -0.78% | 10000 nM -2.07%

O=C(Nc1ccc(C(O)(C(F)(F)F)C(F)(F)F)cc1)c1ccc(C(F)(F)F)cc1
inactive: 1 nM 0.8% | 8.33 nM 1.24% | 100 nM 0.25% | 833.33 nM 1.02% | 10000 nM 1.6%

Oc1ccc([C@H]2COc3cc(O)ccc3C2)cc1 [equol]
inactive: 1 nM -2.73% | 8.33 nM -1.03% | 100 nM -2.88% | 833.33 nM 3.83% | 10000 nM 0.31%

Cc1cccc(C)c1-n1c(=O)c2cnc(Nc3ccc(N4CCN(C)CC4)cc3)nc2n2c3ccccc3nc12
inactive: 1 nM -1.2% | 8.33 nM -0.67% | 100 nM -2.31% | 833.33 nM 0.21% | 10000 nM -3.38%

COC(=O)C1=C(C)NC(C)=C(C(=O)O[C@H]2CCN(Cc3ccccc3)C2)[C@H]1c1cccc([N+](=O)[O-])c1 [barnidipine]
inactive: 1 nM 2.33% | 8.33 nM 1.62% | 100 nM 1.31% | 833.33 nM 3.84% | 10000 nM -0.56%

CN(C)CC[C@@]1(c2ccc(Cl)cc2)Cc2ccccc2C(=O)O1 (racemic)
inactive: 1 nM -1.76% | 8.33 nM -2.36% | 100 nM -1.71% | 833.33 nM -2.86% | 10000 nM -3.54%

Cc1sc(C)c2c1CCC=C2c1c[nH]cn1
inactive: 1 nM -1.05% | 8.33 nM -1.35% | 100 nM -1.5% | 833.33 nM -2.81% | 10000 nM -2.28%

N#Cc1ccc(-c2ccc(S(=O)(=O)Nc3cccc(N)n3)cc2)cc1
inactive: 1 nM 0.14% | 8.33 nM 3.14% | 100 nM -0.56% | 833.33 nM 0.76% | 10000 nM 1.78%

CC(/C=C/C(=O)NO)=C\[C@@H](C)C(=O)c1ccc(N(C)C)cc1 [trichostatin-a]
inactive: 1 nM -3.04% | 8.33 nM -7.12% | 100 nM -16% | 833.33 nM -31% | 10000 nM -31.1%

CC(=O)O[C@]1(C(C)=O)CC[C@H]2[C@@H]3CCC4=CC(=O)CCC4=C3[C@@H](c3ccc(N(C)C)cc3)C[C@@]21C [Ulipristal acetate]
inactive: 1 nM 4.79% | 8.33 nM 2.62% | 100 nM 1.8% | 833.33 nM 7.36% | 10000 nM 12.9%

COC(=O)C1=C(C)NC(C)=C(C(=O)OCCCN2CCC(c3ccccc3)(c3ccccc3)CC2)[C@@H]1c1cccc([N+](=O)[O-])c1 [dexniguldipine]
inactive: 1 nM 1.4% | 8.33 nM 0.16% | 100 nM 2.09% | 833.33 nM -3.36% | 10000 nM -4.64%

CC(C)(C)c1ccc(O)cc1 [4-tert-butylphenol]
inactive: 1 nM -0.71% | 8.33 nM 1.9% | 100 nM -1.66% | 833.33 nM 2.45% | 10000 nM 2.59%

C[C@]12CC[C@@H]3c4ccc(OC(=O)N(CCCl)CCCl)cc4CC[C@H]3[C@@H]1CC[C@@H]2OP(=O)(O)O [estramustine-phosphate]
inactive: 1 nM -1.79% | 8.33 nM 0.03% | 100 nM -0.34% | 833.33 nM -1.57% | 10000 nM -2.26%

Cc1cc(C)nc(NS(=O)(=O)c2ccc(NC(=S)NC(=O)COc3ccc(Br)cc3Cl)cc2)n1
inactive: 1 nM -1.5% | 8.33 nM -0.46% | 100 nM -0.98% | 833.33 nM -2.23% | 10000 nM 0.9%

CCN(Cc1ccc(Cl)nc1)/C(=C/[N+](=O)[O-])NC [nitenpyram]
inactive: 1 nM 0.79% | 8.33 nM -0.17% | 100 nM -0.29% | 833.33 nM -1.84% | 10000 nM 1.08%

Cc1cnc(NC(=O)Nc2cc(Br)c(C)cc2OC[C@@H]2CNCCO2)cn1
inactive: 1 nM 1.08% | 8.33 nM 0.44% | 100 nM 1.44% | 833.33 nM -2.34% | 10000 nM -10.4%

Cc1c(C(N)=O)cc([N+](=O)[O-])cc1[N+](=O)[O-] [dinitolmide]
inactive: 1 nM -1.43% | 8.33 nM 2.03% | 100 nM 1.29% | 833.33 nM -2.22% | 10000 nM -3.59%

OCCNCCCOc1cccc(Cl)c1Cl
inactive: 1 nM 1.41% | 8.33 nM 0.45% | 100 nM 1.26% | 833.33 nM 0.42% | 10000 nM -19.6%

Cc1cc(C)c2c(N)c(C(=O)NCc3ccc(Cl)cc3)sc2n1
inactive: 1 nM 1.18% | 8.33 nM -1.88% | 100 nM -0.97% | 833.33 nM -0.85% | 10000 nM 0.14%

CN(c1ncccc1CNc1nc(Nc2ccc3c(c2)CC(=O)N3)ncc1C(F)(F)F)S(C)(=O)=O
inactive: 1 nM 0.16% | 8.33 nM 0.22% | 100 nM -1.3% | 833.33 nM -2.48% | 10000 nM -3.05%

CCCCCCCCCCCCCCCC[n+]1ccn(Cc2ccccc2)c1C
inactive: 1 nM -1.36% | 8.33 nM 0.51% | 100 nM 0.65% | 833.33 nM -4.4% | 10000 nM -20.9%

NS(=O)(=O)c1ccc2c(c1)C1C=CCC1C(c1ccc(Br)cc1)N2 (stereo not given)
inactive: 1 nM -1.04% | 8.33 nM 1.37% | 100 nM -1.73% | 833.33 nM -1.33% | 10000 nM -0.61%

COc1ccc(C(Cl)=C(c2ccc(OC)cc2)c2ccc(OC)cc2)cc1 [chlorotrianisene]
inactive: 1 nM -2.25% | 8.33 nM 0.16% | 100 nM -0.43% | 833.33 nM -2.65% | 10000 nM 5.78%

Cc1ccccc1C(=O)Nc1ccc(C(=O)N2CCCC(N(C)C)c3ccccc32)cc1 (stereo not given) [mozavaptan]
inactive: 1 nM 0.68% | 8.33 nM 1.45% | 100 nM 3.31% | 833.33 nM -0.56% | 10000 nM -5.53%

N[C@@H](Cn1oc(=O)[nH]c1=O)C(=O)O [L-quisqualic-acid]
inactive: 1 nM -3.6% | 8.33 nM 3.03% | 100 nM 2.21% | 833.33 nM -1.93% | 10000 nM 0.17%

Cc1cc(C(C)(C)CC(C)(C)C)ccc1OCCOCC[N+](C)(C)Cc1ccccc1 [methylbenzethonium-chloride]
inactive: 1 nM -1.31% | 8.33 nM -1.52% | 100 nM -3.07% | 833.33 nM -0.46% | 10000 nM -4.8%

CN(C)CCc1c[nH]c2ccc(CS(=O)(=O)N3CCCC3)cc12 [almotriptan]
inactive: 1 nM -0.13% | 8.33 nM 1.33% | 100 nM -0.24% | 833.33 nM 0.04% | 10000 nM -2.87%

COc1ccc(OC)c(CN(C(C)=O)c2cc(F)ccc2Oc2ccccc2)c1
inactive: 1 nM 1.17% | 8.33 nM -0.16% | 100 nM 4.26% | 833.33 nM 3.55% | 10000 nM 2.47%
